Many of the other results were omitted from the sample, so hits are more common in it than they were.
Shiga toxin inh = A qHTS for Small Molecule Inhibitors of Shiga Toxin. Vero cells, Shiga toxin protein synthesis inhibition reporter. inhibition, % at 38.7 µM. hit rate 9.2% among 290,000. AID 2315, 2010; in the data active = inhibition mostly above about 28%, no sharp cut-off; inactive = mostly below about 43%; also: 0% is about no effect
LmPK inh = qHTS Assay for Inhibitors of Leishmania Mexicana Pyruvate Kinase (LmPK); Q27686; purified LmPK, Kinase-Glo ATP luminescence, 1 h; Potency, µM (doses to about 57.5 µM), for inactives: at the top dose activity change, negative = inhibition, hits mostly inhibitors; hit rate 0.37% among 290,000; also: potency is read from the fitted curve at half-maximal effect; % is scaled to controls: 0 for no effect and ±100 for the full control effect
Target sequence (Q27686 whole entry, looked up): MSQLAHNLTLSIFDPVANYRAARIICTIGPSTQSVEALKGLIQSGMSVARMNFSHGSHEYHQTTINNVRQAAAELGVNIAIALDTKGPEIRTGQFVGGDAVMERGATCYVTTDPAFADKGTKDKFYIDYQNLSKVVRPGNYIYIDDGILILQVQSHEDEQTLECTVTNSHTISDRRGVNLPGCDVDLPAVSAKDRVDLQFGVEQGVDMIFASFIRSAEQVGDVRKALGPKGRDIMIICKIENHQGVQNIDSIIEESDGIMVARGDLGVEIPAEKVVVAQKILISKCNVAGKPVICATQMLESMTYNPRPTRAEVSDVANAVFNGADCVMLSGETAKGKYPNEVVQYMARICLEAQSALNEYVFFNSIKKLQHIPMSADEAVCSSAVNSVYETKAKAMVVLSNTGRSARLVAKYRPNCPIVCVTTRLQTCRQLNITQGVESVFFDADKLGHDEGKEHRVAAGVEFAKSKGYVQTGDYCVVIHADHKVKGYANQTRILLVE
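0.1 nM LmPK, 0.5 mM PEP, 0.1 mM ADP; 50 mM imidazole pH 7.2, 7 mM MgCl2, 50 mM KCl; 1 h RT. Kinase-Glo luminescence readout, normalized to no-enzyme (full inhibition) and uninhibited wells.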
Sm TGR inh = qHTS Assay for the Inhibitors of Schistosoma Mansoni Peroxiredoxins; purified TGR, DTNB reduction, TNB absorbance 405 nm; Potency, µM (top dose mostly 114 µM), for inactives: at the highest dose activity change, negative = inhibition, hits mostly inhibitors; AID 485364, 2010; hit rate 3% among 360,000; also: potency is read from the fitted curve at half-maximal effect; % is scaled to controls: 0 for no effect and ±100 for the full control effect; nearly all actives have a fitted effect of over 60% in size
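TGR 20 nM + NADPH 100 uM (dispensed conc.), cpd preinc 15 min RT; start with NADPH (500 uM addition) then DTNB (15 mM addition). Kinetic TNB absorbance, 405 nm filter. Four-parameter Hill fit across titration.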
Cycloheximide cs = Cycloheximide Counterscreen for Small Molecule Inhibitors of Shiga Toxin. cell reporter, cycloheximide protein synthesis inhibition counterscreen. max response, %. hit rate 12% among 300,000; in the data active = max response mostly above about 13%, no sharp cut-off; inactive = mostly below about 14%; also: read at 38.3 µM for the half of the compounds with a filed dose; 0% is about no effect
Giardia FBPA inh = qHTS Assay for Inhibitors of Fructose-1,6-bisphosphate Aldolase from Giardia Lamblia; AID 2451, 2010; hit rate 0.71% among 290,000; Potency, µM (highest dose often 59.6 µM), for inactives: at the highest dose activity, negative = inhibition, most hits filed as inhibitors; purified Giardia FBPA; A8B2U2; also: potency is read from the fitted curve at half-maximal effect; % is scaled to controls: 0 for no effect and ±100 for the full control effect; nearly all actives have a fitted effect of over 55% in size
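40 nM FBPA preincubated 10 min at RT with compound (up to 57.5 uM final), then substrate plus GAPDH/TPI/NAD/arsenate coupling and diaphorase/resazurin added. Fluorescence read after 20 min at RT, 525/598 nm.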
Tb PYK inh = qHTS of Trypanosoma Brucei Inhibitors. AID 624173, 2012. pyruvate kinase (Trypanosoma brucei), Q57TT1. Potency, µM (titrated, usually from 76.8 µM), inactives show top-dose activity, negative = inhibition, usual class: inhibitors. TbPYK enzyme, Kinase-Glo Plus ATP luminescence, 45 min. hit rate 0.12% among 410,000; also: potency is read from the fitted curve at half-maximal effect; % is scaled to controls: 0 for no effect and ±100 for the full control effect; nearly all actives have a fitted effect of over 50% in size
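Glycolytic pyruvate kinase of T. brucei was incubated with substrate, test compound and 130 uM ADP for 45 minutes at room temperature. Luminescent Kinase-Glo Plus signal was measured after 10 minutes.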
Starred values were filed as active, the others as inactive; i = inactive; ? = inconclusive; nt = not tested or not shown; [ ] = dose if it differs, or a comment. Unless noted, calls follow the shape of the dose curve; as a rule, active = well fitted curve in the direction sought with a large enough effect; inconclusive = small, poorly fitted or top-dose-only effect, or another doubt; inactive = no such curve, though single readings can be large; an effect the other way counts as inactive or inconclusive.

SMILES	Shiga toxin inh	LmPK inh	Sm TGR inh	Cycloheximide cs	Giardia FBPA inh	Tb PYK inh
CCN1C(=Nc2ccc(Cl)cc2)SC/C1=C\C(=O)OC	20	6%	?	22*	0%	0%
Cc1cc(N2CCC(C)CC2)nc2ccc(NC(=O)/C=C/c3cccc(Cl)c3)cc12	nt	nt	1%	nt	nt	-10%
CNC(=O)c1nn(-c2ccc(C)cc2)ccc1=O	-6	5%	-1%	-2	5%	-1%
CC1(C)OC(C(O)(c2cc(C(F)(F)F)cc(C(F)(F)F)c2)c2cc(C(F)(F)F)cc(C(F)(F)F)c2)C(C(O)(c2cc(C(F)(F)F)cc(C(F)(F)F)c2)c2cc(C(F)(F)F)cc(C(F)(F)F)c2)O1 (stereo not drawn)	nt	nt	nt	nt	0%[12.9 µM]	nt
COc1cccc(CNC(=O)N2CCC(CN3CCC(C)CC3)CC2)c1	nt	nt	9%	nt	nt	-9%
C[C@]12C[C@H](O)[C@@H]3c4ccc(O)cc4CCC3[C@@H]1CCC2=O (stereo partly drawn)	25	-3%	-4%	0	2%	3%
Cc1nc(Cl)sc1C(=O)Nc1ccc(C(F)(F)F)cc1	nt	2%	2%	20*	0%	4%
COCCn1c(C)cc(O)c(C(c2ccccc2)N2CCN(c3ccccc3)CC2)c1=O (stereo not drawn)	nt	nt	4.5µM*	nt	nt	-5%
Cc1ccc(N=C2NC(=O)/C(=C/c3cccnc3)S2)cc1C	23	8%	-3%	1	8%	1%
CCN(CC)S(=O)(=O)c1ccc(NC(=O)CCc2c(C)nc3cc(-c4ccc(Cl)cc4)nn3c2C)cc1	nt	nt	-5%	nt	nt	-1%
CC1CCN(c2nc(-c3ccc(C(C)(C)C)cc3)nc3ccccc23)CC1	nt	nt	8%	nt	nt	-2%
O=C(c1ccco1)N1CCN(c2c([N+](=O)[O-])nn(-c3ccc(Cl)cc3)[n+]2[O-])CC1	-9	9%	-13%	9	-16%	-7%
COc1ccc(-c2cc3nc(C)c(CCC(=O)N4CCN(c5cc(C)ccc5C)CC4)c(C)n3n2)c(OC)c1	nt	nt	3%	nt	nt	2%
CCCCNC(=O)Nc1ccc(C(O)(C(=O)OCC)C(F)(F)F)cc1 (stereo not drawn)	14	3%	-2%	6	-1%	-4%
O=C(CNC(=O)c1ccc([N+](=O)[O-])cc1)c1ccccc1	95*	3%	-28%	46*	4%	5%
CC(C)C(=O)N1CCN(c2ccc(NC(=S)NC(=O)c3cc4ccccc4o3)cc2)CC1	75*	-6%	?	33*	nt	-2%
COC(=O)C1CCCCN1C(=O)c1ccc2oc(Cc3ccccc3)nc2c1 (stereo not drawn)	83*	-7%	-5%	67*	nt	-7%
O=C(NCc1ccco1)C1CCN(c2nc3ccccc3n2Cc2ccccc2F)CC1	2	2%	45µM*	22*	-2%	1%
CC(C)c1ccccc1NC(=O)Nc1ccc2c(c1)OCO2	25	-5%	-14%	2	nt	7%
COc1cccc(CSc2nnc(C(F)(F)F)n2Cc2ccc(F)cc2)c1	12	1%	-11%	9	0%	3%
O=C(Cc1ccc(F)cc1)N/N=C/c1ccccn1	-7	-3%	-5%	2	11%	1%
CC(C)CN(C)C(=O)CCc1nnc(Cc2ccc(-c3ccccc3)cc2)o1	38	0%	-4%	22*	1%	-6%
Cc1cccc(CS(=O)(=O)Cc2ccc(C(=O)NCc3cccs3)o2)c1	-3	10%	35µM*	2	4%	2%
COc1ccc(C(=O)C=Cc2cccs2)c(O)c1	nt	nt	nt	nt	nt	-4%
Cc1nn(-c2ccccn2)c2c1C(=O)C(Br)CC2 (stereo not drawn)	-12	-12%[11.5 µM]	2.5µM*	12	5µM*	?
SMILES	Shiga toxin inh	LmPK inh	Sm TGR inh	Cycloheximide cs	Giardia FBPA inh	Tb PYK inh
CCc1ccc(-n2nc(C)c3c(C)cc(=O)n(CC(=O)N(CC)Cc4ccccc4)c32)cc1	nt	nt	11%	nt	nt	1%
CC(C)(C)OC(=O)N/N=C/c1ccc(Br)cc1	105*	-3%	10%	40*	-3%	-1%
Cn1c2ccccc2c(=O)c2c(=O)n(Cc3ccco3)c(-c3ccc(Cl)cc3Cl)nc21	-7	4%	14µM*	2	0%	nt
CCCCN1CC(COCc2ccccc2)Oc2cc(Br)ccc2S1(=O)=O (stereo not drawn)	nt	nt	nt	nt	nt	-4%
CN1CCN(C(=S)NCCc2ccccc2)CC1	44	-2%	-11%	35*	-15%	-3%
CC(C)c1ccc(/C=C/c2[nH]c(=O)[nH]c(=O)c2[N+](=O)[O-])cc1	19*	-2%	3%	13*	5%	0%
CCC1=C2CC[C@H]3C(=O)N(c4ccccc4)C(=O)[C@H]3[C@H]2[C@@]2(Cc3ccccc3)C(=NCC3CC3)OC(=O)N2C1=O	nt	nt	nt	nt	4%	nt
Cc1cccc(C(=O)NC2(C(F)(F)F)N=C(c3ccccc3)N(C3CCCCC3)C2=O)c1 (stereo not drawn)	nt	nt	6%	nt	nt	5%
CC1(C)c2ccccc2N2CC(=O)NC21/C=C/c1ccco1 (stereo not drawn)	-23	-3%	7.9µM*	4	-25%	-17%
COc1ccc(-c2cn(CC3CCCCC3)nn2)cc1	17*	3%	-4%	16*	-16%	-5%
COc1ccc(-n2ccn3c(CC(C)(C)CC(=O)O)nnc3c2=O)cc1	nt	nt	-2%	nt	nt	-1%
O=C(Nc1ccncc1)c1ccc2c(c1)C(=O)N(CC1CCCO1)C2=O (stereo not drawn)	-6	2%	-3%	-2	5%	6%
CCNc1oc(-c2ccccc2F)nc1S(=O)(=O)c1ccccc1	-12	0%	40µM*	13	nt	-10%
COc1ccc(CNc2oc(-c3ccccc3)nc2C#N)cc1	21	0%	-16%	22*	-1%	1%
CC1(c2nnc(-c3ccncc3)o2)CC(c2ccc([N+](=O)[O-])cc2)=NO1 (stereo not drawn)	-6	3%	35µM*	-5	-3%	4%
Cc1noc(C)c1-c1ccc2ncnc(NCc3cccn3C)c2c1	-6	nt	nt	1	-2%	nt
c1ccc(C2Nc3ccccc3-c3nc4ccccc4n32)cc1 (stereo not drawn)	57	12%	-3%	31*	-10%	-1%
COc1cc(C(=O)NCC(c2cccs2)S(=O)(=O)c2cccs2)cc(OC)c1OC (stereo not drawn)	nt	nt	?	nt	nt	-1%
Nc1nc(-c2ccc3c(c2)CCO3)cs1	98*	-13%	-1%	38*	-3%	0%
CC1(C(=O)NS(=O)(=O)Cc2cccc(Cl)c2)CCN1C(=O)c1cccc(F)c1 (stereo not drawn)	nt	nt	nt	nt	nt	-7%
O=C(Nc1ccccc1N1CCCC1)c1cc(Cl)ccc1Cl	-4	3%	nt	-2	1%	-3%

Screening data (PubChem)
